According to PubChem BioAssay (NCI):
Compounds without any hit were thinned out: in the full panel of roughly 79,000, 15% have a hit. No stated cut-off is given here; in the data, active means growth inhibition above about 70%; inactive means the rest.

What was measured:
[1] = NCI Yeast Anticancer Drug Screen. Data for the rad50 strain (AID 155);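 further: 0% = growth of vehicle-only cultures of the same strain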; conditions: S. cerevisiae rad50 strain growth inhibition; at 50.0 µM; hits give high values
Outline: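 Compounds were tested on a yeast strain with an engineered DNA damage repair alteration; the reported value is growth inhibition normalised to vehicle treatment.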

[2] = NCI Yeast Anticancer Drug Screen. Data for the mec2-1 strain (AID 157); conditions: S. cerevisiae mec2-1 strain, at 50.0 µM, hits give high values
Outline: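 Mutant yeast (mec2-1) grown with compound; growth inhibition relative to vehicle control reported.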

[3] = NCI Yeast Anticancer Drug Screen. Data for the sgs1 mgt1 strain (AID 161);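 further: 0% = growth of cultures given vehicle only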; conditions: S. cerevisiae sgs1 mgt1 strain, at 50.0 µM, hits give high values
Outline: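 Compounds are added to genetically altered yeast, and growth is compared with cultures given vehicle alone to give percent inhibition.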

[4] = NCI Yeast Anticancer Drug Screen. Data for the cln2 rad14 strain (AID 165);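 further: 0% = growth equal to vehicle treated cultures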; conditions: S. cerevisiae cln2 rad14 strain, at 50.0 µM, hits give high values
Outline: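 Readout is yeast growth inhibition versus vehicle-treated controls, using a strain with cln2 and rad14 alterations exposed to compound.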

[5] = NCI Yeast Anticancer Drug Screen. Data for the bub3 strain (AID 167); conditions: S. cerevisiae bub3 mutant strain, at 50.0 µM, hits give high values
Outline: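 Growth of a checkpoint-deficient yeast mutant is measured after compound exposure. Values represent inhibition relative to vehicle.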

[6] = NCI Yeast Anticancer Drug Screen. Data for the mlh1 rad18 strain (AID 175); conditions: S. cerevisiae mlh1 rad18 strain growth inhibition; at 50.0 µM; hits give high values
Outline: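 Genetically defined yeast (DNA repair-deficient) exposed to compounds; growth inhibition determined relative to vehicle.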

Measured: growth inhibition

COc1ccc2ccccc2c1CN1CCOCCOCCN(Cc2c(OC)ccc3ccccc23)CCOCCOCC1
inactive: [1] -18.1% | [2] -34.5% | [3] -23.4% | [4] -28.1% | [5] 5.75% | [6] -29.4%

O=C1CSSCC(=O)NCCCN1
inactive: [1] 2.25% | [2] 1.15% | [3] -5.35% | [4] 0.8% | [5] 2.55% | [6] 28.2%

O=C(NC(=O)c1c(F)cccc1F)Nc1nc2c(Cl)cccc2s1
inactive: [1] 21.4% | [2] 14.7% | [3] 10.1% | [4] -4.9% | [5] -6.55% | [6] 17.6%

CN(C)C=Nc1ccc([N+](=O)[O-])cc1
inactive: [1] -7.7% | [2] -2.65% | [3] -1.25% | [4] -12.8% | [5] -0.6% | [6] -5.3%

CC(=O)c1ccc(N=C2C=CC(=O)O2)cc1
inactive: [1] 6.85% | [2] -14.9% | [3] -11.1% | [4] -21.5% | [5] -4.65% | [6] 7.65%

CN(c1ncc(Cc2cnc(N(C)C3CCN(Cc4ccccc4)CC3)nc2)cn1)C1CCN(Cc2ccccc2)CC1
inactive: [1] -0.75% | [2] -5.95% | [3] -12.8% | [4] -7.95% | [5] -2.95% | [6] -21.8%

O=C(Nc1cc(Br)c2cccc3c2c1CC3)c1ccccc1
inactive: [1] 6.35% | [2] 10.9% | [3] 1.45% | [4] -5.25% | [5] 14.3% | [6] -0.95%

Cn1c(=O)c2c(nc3n2C(CCl)CO3)n(C)c1=O (configuration not stated)
inactive: [1] 40.5% | [2] 12.8% | [3] 7.75% | [4] 9.5% | [5] 34% | [6] 32.4%

O=C1c2cccc([N+](=O)[O-])c2C(=O)c2cccc(Cl)c21
inactive: [1] 29.2% | [2] 9.35% | [3] -4.15% | [4] -17.9% | [5] 32.5% | [6] 42.9%

O=[N+]([O-])c1cc(C(F)(F)F)ccc1Cl
inactive: [1] -11.2% | [2] 10.3% | [3] -5.85% | [4] 31.3% | [5] -12.9% | [6] -27.8%

O=[N+]([O-])c1ccc2c(ccn2C2OCC(O)C(O)C2O)c1 (configuration not stated)
inactive: [1] 5.7% | [2] 13.6% | [3] 8.7% | [4] -3.55% | [5] 18.1% | [6] -2.7%

CN1C(=O)C(=O)OC1=C(c1ccccc1)c1ccccc1
inactive: [1] 2.9% | [2] -4.6% | [3] 0.85% | [4] -30.9% | [5] -17.6% | [6] -18.2%

N#Cc1ccccc1N=Nc1nc(N)c(C(N)=O)[nH]1
inactive: [1] 22.2% | [2] 13.7% | [3] 11.2% | [4] -5.05% | [5] 4.7% | [6] 10.2%

CCN(CC)CC1CO1 (configuration not stated)
inactive: [1] -8.15% | [2] -12.1% | [3] 3.35% | [4] -3.5% | [5] -11.7% | [6] 9.2%

O=NSC(c1ccccc1)(c1ccccc1)c1ccccc1
inactive: [1] 1.65% | [2] -24.2% | [3] 1.6% | [4] -28.1% | [5] -9.25% | [6] 0%

CCOC(=O)C1=C(NC(C)(C)C)OC/C1=N\NC(=O)Cc1ccccc1
inactive: [1] 42.8% | [2] -3.6% | [3] 21.2% | [4] 16.6% | [5] 26.2% | [6] 28.1%

CCOc1ccccc1Br
inactive: [1] -2.05% | [2] 8.65% | [3] -2.05% | [4] -9.8% | [5] 1% | [6] -38.2%

N#Cc1c2nc3ccccc3nc2n2ccccc12
inactive: [1] 0.7% | [2] 19.4% | [3] -18.9% | [4] 1.25% | [5] 1.15% | [6] 53.8%

Nc1cc(Br)cc2c1-c1ccc(Br)cc1C2=O
inactive: [1] 15.1% | [2] -10.6% | [3] 1.35% | [4] -54.9% | [5] 5.15% | [6] 10%

CC1Cc2ccc(OCC(O)CO)cc2C1=O (configuration not stated)
inactive: [1] 7.35% | [2] 1.8% | [3] 11.1% | [4] 15.1% | [5] -0.2% | [6] 1.7%

Cc1oc2ccccc2c(=O)c1Cn1cnc2ccc([N+](=O)[O-])cc21
inactive: [1] -0.45% | [2] 10.3% | [3] 21.5% | [4] 11.8% | [5] 5.85% | [6] 10.1%

OCC(O)C(O)C(O)c1nn(-c2ccccc2)c2nc3ccc(Cl)cc3nc12 (configuration not stated)
inactive: [1] -0.8% | [2] 9% | [3] 6.05% | [4] -3.8% | [5] 9.25% | [6] 5.3%

CCOC(=O)/C=C(/C)c1ccccc1
inactive: [1] 12.2% | [2] 18.2% | [3] 6.9% | [4] 0.7% | [5] -2.7% | [6] 3.1%

O=NN(CCF)C(=O)N[C@H]1CCCC[C@H]1O
inactive: [1] -15.7% | [2] -19.1% | [3] -27.1% | [4] 2.75% | [5] -15.9% | [6] 1.45%

CCCCCC(=O)Nc1cc(N)cc(C(=O)O)c1
inactive: [1] 4.25% | [2] 9.25% | [3] 9.5% | [4] -9.6% | [5] 0.1% | [6] -14.3%

CCOc1c/c(=N\N=C(/C)c2ccc(Cl)cc2)n(C)c(=O)n1C
inactive: [1] -13.8% | [2] -8.5% | [3] -10.5% | [4] -35.2% | [5] -6.85% | [6] -12.7%

CCCCC1(NN=C2CCCCC2)C(=O)N(c2ccccc2)N(c2ccccc2)C1=O
inactive: [1] -11.2% | [2] -6.2% | [3] -0.4% | [4] -0.75% | [5] -7.4% | [6] -8.65%

CCOC(=O)N/C=C/C(C)=O
inactive: [1] -31.1% | [2] -14.2% | [3] -1.5% | [4] -29.4% | [5] -6.35% | [6] -14.5%

COc1cccc(CCO)c1OC
inactive: [1] 1.3% | [2] -13.2% | [3] 10.9% | [4] -10.4% | [5] 5.2% | [6] 10.9%

CC1(C)CCCC2(C)C(C(=O)O)C3CCC45OC3(CC12)OC(=O)C4C1(C)CCCC(C)(C)C1CC5=O (configuration not stated)
inactive: [1] 2.15% | [2] 5.65% | [3] -0.9% | [4] 2.85% | [5] -2.1% | [6] 9.25%

C(#CCOc1ccc2c(c1)OCO2)COc1ccc2c(c1)OCO2
inactive: [1] 29% | [2] 0.8% | [3] -18.8% | [4] -9.05% | [5] -8.8% | [6] 8.3%

CC(C)CNc1ncnc2[nH]ncc12
inactive: [1] -1.75% | [2] -6.2% | [3] -3.55% | [4] -3.35% | [5] 1.2% | [6] -6.2%

Cc1ccccc1-n1c(=S)[nH]c2c(sc(=O)n2-c2ccccc2C)c1=O
inactive: [1] 3.95% | [2] -7.9% | [3] 0.8% | [4] 17.6% | [5] 0.1% | [6] -11.4%

NC1=C(O)C(=O)C(c2ccc3c(c2)CCC3)O1 (configuration not stated)
inactive: [1] -24.5% | [2] -14.7% | [3] -22.4% | [4] -12.6% | [5] -14% | [6] -9.1%

C[n+]1nc([O-])oc1-c1ccccc1
inactive: [1] 4.5% | [2] 3.05% | [3] 11.4% | [4] -3.65% | [5] -4.6% | [6] 6.3%

O=c1c(-c2ccccc2)c2oc(c1-c1ccccc1)CSCc1cccc(c1)CSC2
inactive: [1] 15% | [2] -0.1% | [3] -3.55% | [4] -28.9% | [5] -20.6% | [6] 7.8%

COc1cc(C(c2ccc3c(c2)OCO3)N2C(=O)CCC2C(=O)O)cc(OC)c1OC (configuration not stated)
inactive: [1] -14.1% | [2] -15.6% | [3] -18.8% | [4] -11.7% | [5] -7.8% | [6] -10.2%

O=C(Nc1cccc(O)c1)C(O)C(O)C(O)C(O)CO (configuration not stated)
inactive: [1] -10.8% | [2] 14.4% | [3] 18.2% | [4] 10.6% | [5] 9.05% | [6] 10.9%

CNc1ccc(CC(=O)O)cc1
inactive: [1] -2.75% | [2] 3.85% | [3] -2.45% | [4] -42% | [5] -2.05% | [6] 1.8%

COc1ccc(C(=O)/C=C/c2ccc(OCCSCCCCCCCCCCSCCOc3ccc(/C=C/C(=O)c4ccc(OC)c(OC)c4)cc3)cc2)cc1OC
inactive: [1] -44.4% | [2] -26.1% | [3] -28.2% | [4] -6.35% | [5] -29.6% | [6] -53.6%

O=C(C(c1ccccc1)C(F)(F)F)N1CCCC1 (configuration not stated)
inactive: [1] 7.4% | [2] -7.8% | [3] 5.05% | [4] -13.3% | [5] 13.8% | [6] 0.6%

O=C1OC(c2ccccc2)=N/C1=C/c1c(-c2ccccc2)c(-c2ccccc2)c2n1CCC2
inactive: [1] 21.9% | [2] 9.75% | [3] 3.05% | [4] 25.5% | [5] -4.45% | [6] 18.6%
